Structures are written as SMILES. The whole screen tested about 360,000 compounds, of which about 9,100 (2.5%) were called active. Another 4% or so got no clear call; they are omitted. For the sample, actives were picked, then their nearest neighbours and some compounds at random. Unmarked numbers belong to inactive results. No stated cut-off is given here; in the data, active means max response below about -50%; inconclusive means no clear call, values can overlap the other calls; inactive means above that.
On the % scale 0 is the no-effect control and ±100 the full control effect.

D(3) dopamine receptor (Homo sapiens), sequence (P35462 whole entry, looked up): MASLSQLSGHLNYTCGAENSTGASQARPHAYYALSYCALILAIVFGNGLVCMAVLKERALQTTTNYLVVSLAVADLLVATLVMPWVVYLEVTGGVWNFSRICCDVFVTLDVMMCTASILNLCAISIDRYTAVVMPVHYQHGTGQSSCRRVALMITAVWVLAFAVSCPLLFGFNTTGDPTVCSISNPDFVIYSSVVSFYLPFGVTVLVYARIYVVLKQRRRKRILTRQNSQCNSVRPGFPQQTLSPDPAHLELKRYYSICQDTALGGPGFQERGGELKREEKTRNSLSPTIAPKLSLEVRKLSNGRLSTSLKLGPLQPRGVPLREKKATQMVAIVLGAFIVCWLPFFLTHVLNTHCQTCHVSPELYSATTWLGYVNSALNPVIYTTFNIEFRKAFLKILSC

This assay addresses D(3) dopamine receptor (Homo sapiens) (UniProt P35462). Nature of the assay: qHTS of D3 Dopamine Receptor Antagonist: qHTS. The following applies: D3R cells, DiscoveRx beta-arrestin luminescence, antagonist mode; stronger effect = lower value. An outline of the steps:
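Cells plated overnight at 1500 cells/well, then exposed to library compounds with dopamine controls for 90 minutes at 37 degrees C. DiscoveRx reagent added for 30–60 minutes at room temperature; luminescence read, quantitative HTS format.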
For orientation: Quantitative high-throughput screening tests each substance at several concentrations.
With `COc1ccc(NC(=O)CN2C(=O)NC(C)(c3ccccc3)C2=O)cn1` (centres undefined), the max response, negative = inhibition was 28.1%.
To `COc1cccc(C2=CC(=O)C[C@H](c3ccc(F)cc3)C2)c1OC` belongs -8.44%; to `O=C(O)c1ccc([N+](=O)[O-])cc1Sc1ccsc1`, -56.7% (active).
In the case of `CC(NS(=O)(=O)c1ccc(Cl)cc1)C(=O)Nc1ccc2c(c1)OCCO2` (centres undefined), the max response, negative = inhibition is -3.02%.
Turning to `CNc1cc(-c2c(OC)cccc2OC)ncn1`, the max response, negative = inhibition was -17.3%.
As for `COc1ccc(NC(=O)N2CCC(Cc3ccccc3)CC2)cc1`, the max response, negative = inhibition is -18%.
To `N#Cc1ccc(-c2nc3c(Cl)cc(C(F)(F)F)cn3c2Cc2ccccc2C(F)(F)F)cc1` belongs 8.9%.
On to `COc1ccccc1NC(=O)CCN1CCN(c2ccc(Cl)cc2)CC1`, for which the max response, negative = inhibition is -52.9% (active).
For the compound `Cc1nnc(SCC(=O)Nc2cccc(N)c2)n1-c1ccccc1`, the max response, negative = inhibition was 9.89%.
On to `CCNC(=S)Nc1ccc2c(c1)c(=O)n(C)n2Cc1ccc(Cl)cc1`, for which the max response, negative = inhibition was 8.41%.
Regarding `COc1ccc(NC(=O)c2sccc2SCC#N)cc1`, the max response, negative = inhibition is -82.3% (active).
To `COc1ccc(C[C@H]2CN3C(=NC[C@H]3C)N2CCNC(=O)CCC2CCCCC2)cc1` belongs -71.7% (active).
As for `NC(Cc1ccc(F)cc1)c1csc(Nc2nncc3ccccc23)n1` (centres undefined), the figure is 7.2%.
To `C#Cc1cc(N2CCN(C(=O)c3ccoc3)CC2)n2nc(-c3cccc(Cl)c3)cc2n1` belongs 44.3%; to `O=C(C(c1ccccc1)c1ccccc1)N1CCN(CC(O)COc2ccccc2)CC1` (centres undefined), -23.3%; to `CC1CCCCN1S(=O)(=O)c1ccc(C(=O)Nc2nnc(-c3cccs3)o2)cc1` (centres undefined), -63.3% (active).
With `Cc1ccc(S(=O)(=O)N/N=C\c2cc3c(cc2[N+](=O)[O-])OCO3)cc1`, the max response, negative = inhibition is -4.05%.
`COc1ccc(CC2(CO)CCN(Cc3cnn(C)c3)CC2)cc1`: the max response, negative = inhibition is 4.38%.
Regarding `C[C@H]1CN([C@@H](C)CO)S(=O)(=O)c2ccc(Br)cc2O[C@H]1CN(C)C(=O)c1cnccn1`, the max response, negative = inhibition is -8.27%.
As for `Cn1c(NCc2cccnc2)nc2cc(-c3ccc(F)cc3)sc2c1=O`, the figure is 0%; as for `Cc1cc(C)n(CC(O)CN(c2ccccc2)S(=O)(=O)c2ccc3ccccc3c2)n1` (centres undefined), 10.5%; as for `Cc1nc(Nc2ccc3c(c2)OCCO3)c2nnn(Cc3ccccc3Cl)c2n1`, -26.4%.
For `CCN1C(=O)[C@@H]2[C@@H]3CN(S(=O)(=O)c4ccccc4C)[C@@H](c4ccc(Cl)cc4)[C@@H]3C(=O)C[C@@H]2C1=O`, the max response, negative = inhibition was -17.8%.
Take `CCc1ccc(NC(=O)N2CCc3ccccc3C2)cc1`: the max response, negative = inhibition was -11%.
For `CC(C)(O)C1=C[N+](=O)CC=C1`, the max response, negative = inhibition was -16.9%.
As for `COc1ccc(S(=O)(=O)N2CCCCC2)cc1C(=O)NC1CCS(=O)(=O)C1` (centres undefined), the figure is 22%; as for `CC(C)C1C(=O)N(Cc2cn(CCC3OCCO3)nn2)CCS(=O)(=O)N1Cc1ccc(-c2ccccc2C(F)(F)F)cc1` (centres undefined), -3.14%; as for `COc1cc2c(cc1O)C(SC)=NC(C)(C)C2`, -89.4% (active).
With `CC1Cc2ccccc2N1S(=O)(=O)c1cccc(C(=O)NCC(c2ccco2)N2CCCC2)c1` (centres undefined), the max response, negative = inhibition was -17.2%.
Regarding `COc1cccc(/C=C2\SC(=S)N(CCCC(=O)N3CCOCC3)C2=O)c1`, the max response, negative = inhibition was -20.9%.
For the compound `O=C(c1cc2ccccc2o1)N1CCN(S(=O)(=O)c2ccc(Cl)s2)CC1`, the max response, negative = inhibition is -0.155%.
Consider `COc1ccccc1CN(C)c1nnnn1-c1ccccc1`, for which the max response, negative = inhibition was 6.89%.
As for `Cc1cc(C)c2nc(N(CCN(C)C)C(=O)/C=C/c3cccs3)sc2c1`, the figure is -2.22%; as for `CC(C)C[C@H]1CN([C@@H](Cc2ccccc2)CN2CCC[C@@H]2CN2C(=O)C(=O)NC[C@@H]2Cc2ccc(O)cc2)C(=O)C(=O)N1CCc1ccccc1`, 7.71%; as for `COc1ccc(C2OC(CCc3ccccc3)Cc3[nH]c(=S)[nH]c(=O)c32)cc1` (centres undefined), 0%.
Regarding `COCCNc1nc(NCc2ccc(NC(C)=O)cc2)c2sccc2n1`, the max response, negative = inhibition was 23.6%.
Regarding `CCOC(=O)[C@]12CCCC=C1N(Cc1ccc3c(c1)OCO3)C(=O)[C@H](CC(=O)NCc1cccs1)C2`, the max response, negative = inhibition is -6.39%.
On to `O=C(Nc1cccc(S(=O)(=O)NC2=NCCC2)c1)c1ccc(F)cc1F`, for which the max response, negative = inhibition was 5.01%.
On to `COc1ccc2[nH]cc(/C=C(/C#N)S(=O)(=O)c3ccccc3)c2c1`, for which the max response, negative = inhibition is -50.9% (active).
On to `COc1ccccc1-c1cc(NC(C)=O)c2ncc(-c3ccc(F)cc3)n2c1`, for which the max response, negative = inhibition was 0%.
As for `O=C(CC1NCCNC1=O)Nc1cc(Cl)cc(Cl)c1` (centres undefined), the figure is 20.6%.
Regarding `CCOC(=O)N1CCN(C(=O)C[C@@H]2C[C@@]3(C(=O)OC)CC(C)(C)CC=C3N(Cc3ccco3)C2=O)CC1`, the max response, negative = inhibition was -6.32%.
As for `COC(=O)c1cc(S(=O)(=O)NC2CCN(Cc3ccccc3)CC2)cn1C`, the max response, negative = inhibition is 11.7%.
On to `CC1CCN(CC(O)COc2ccc(C(=O)c3ccccc3)cc2)CC1` (centres undefined), for which the max response, negative = inhibition is 0%.
Take `CC1(C)OC(=O)C2=C(CC(c3ccccc3)OC2CCc2ccccc2)O1` (centres undefined): the max response, negative = inhibition is -29.7%.
As for `O=C(CSc1ccc(-c2ccccc2)nn1)NCC1CCCO1` (centres undefined), the figure is -1.73%; as for `CCC(C(=O)NC(C)(C)C)n1c(-c2ccccc2)nc2ccccc21` (centres undefined), 0.73%; as for `COc1ccc(N)cc1NC(=O)CN1CCOCC1`, 60.4%.
For the compound `O=C(NCc1ccccc1Cl)c1csc([C@@H]2O[C@H](CO)[C@@H](O)[C@H]2O)n1`, the max response, negative = inhibition is 0%.
As to `CC(=O)NCc1ccc(S(=O)(=O)NC2CCN(Cc3ccccc3)CC2)cc1`, the max response, negative = inhibition is -11.1%.
For the compound `CC(C)c1ccc(CC(=O)N2CCC2(C)C(=O)NS(=O)(=O)c2ccc(C(C)(C)C)cc2)cc1` (centres undefined), the max response, negative = inhibition was 22.2%.
As for `COc1ccc(-c2ccc(C(=O)NCCN3CCOCC3)c3occc23)c(C)c1`, the max response, negative = inhibition was -78.2% (active).
With `c1ccc(CCC2=NCCn3cccc32)cc1`, the max response, negative = inhibition is -55.5% (active).
For the compound `CCNC(=O)c1cc2c(c(-c3cccc(-c4cncnc4)c3)n1)[C@H](CCO)N(C(C)=O)C2`, the max response, negative = inhibition is -53.7% (active).
With `CC(CCc1ccccc1)NC(=O)c1ccc(Br)o1` (centres undefined), the max response, negative = inhibition was -10.2%.
Regarding `CC1=C(C(=O)N2CCOCC2)CC(CC(=O)NCc2cccs2)C(=O)N1CCCN1CCCC1=O` (centres undefined), the max response, negative = inhibition was 0%.
On to `O=C1NC[C@H](CCCCN2C[C@H](Cc3ccccc3)N(Cc3ccccc3)C(=O)C2=O)N(CCc2ccc(O)cc2)C1=O`, for which the max response, negative = inhibition was 2.36%.
Turning to `Cc1[nH]c2ccc(C(=O)N3CCN(C)CC3)cc2c1C`, the max response, negative = inhibition is -72.7% (active).
As for `CC(=O)Nc1ccc(C=CC(=O)c2ccc([N+](=O)[O-])cc2)cc1`, the figure is 1.23%.
In the case of `COC(=O)C(NC(=O)c1ccc(OC)cc1)(Nc1ncc(S(=O)(=O)c2ccc([N+](=O)[O-])cc2)s1)C(F)(F)F` (centres undefined), the max response, negative = inhibition is -81.6% (active).
As for `CC(C)C[C@H]1CNC(=O)C(=O)N1C[C@H]1CCCN1C[C@H](Cc1ccc(O)cc1)N1C[C@H](CC(C)C)N(CC2CCCCCC2)C(=O)C1=O`, the figure is 30.9%; as for `CC[C@@]12C(=O)N(c3ccccc3)C(=O)N1[C@H](c1ccc(Br)cc1)[C@@H]1C(=O)N(C(C)(C)C)C(=O)[C@@H]12`, -54% (active); as for `OCCc1ccc(NCCc2ccco2)cc1`, 11.1%.
To `Cc1ccc2cc(/C=N/Nc3ccc(C(=O)O)cc3)c(Cl)nc2c1` belongs 13.3%.
Regarding `CCCC(=O)C1CCN(Cc2ccccc2)CC1`, the max response, negative = inhibition was -29.3%.
Regarding `CC1=C/C(=N\OS(=O)(=O)c2ccccc2)C=CC1=O`, the max response, negative = inhibition was -80.7% (active).
Turning to `Cc1ccc(-c2ccc(CN3C(C(C)C)C(=O)N(Cc4cn(CCC5OCCO5)nn4)CCS3(=O)=O)cc2)cc1` (centres undefined), the max response, negative = inhibition was 5.58%.
For `CC(=O)Nc1ccc(N2C(=O)C3C4C=CC(CC4)C3C2=O)cc1` (centres undefined), the max response, negative = inhibition was 3.35%.
`Cc1cc(Br)cn2c(Cc3ccccc3C(F)(F)F)c(C3CCCCC3)nc12`: the max response, negative = inhibition is -18.2%.
For the compound `Cc1c(C(=O)NC(C)C2CC3CCC2C3)cccc1[N+](=O)[O-]` (centres undefined), the max response, negative = inhibition is 10.2%.
On to `CCOc1ccc(CCN2C(=O)C(=O)N([C@@H](CC(C)C)CN3CCC[C@H]3CN3C(=O)C(=O)NC[C@@H]3Cc3ccccc3)C[C@@H]2CC(C)C)cc1`, for which the max response, negative = inhibition was 2.39%.
With `CCOC(=O)C1=CC[C@@H](c2ccncc2)N(S(=O)(=O)c2ccc(C)cc2)C1`, the max response, negative = inhibition is -4.07%.
As to `CCOC(=O)c1ccc(-c2ccc(C(=O)Nc3cccnc3)o2)cc1`, the max response, negative = inhibition was 9.54%.
With `O=C(CN1CCCCC1)Nc1ccccc1C(=O)NC1CC1`, the max response, negative = inhibition was 18.3%.
`COCCCNCC(=O)Nc1sc(C)c(C)c1C(=O)OC`: the max response, negative = inhibition is -52.8% (active).
Consider `C[C@H](NS(=O)(=O)c1ccc(Cl)cc1)C(=O)OCC(=O)N1CCOCC1`, for which the max response, negative = inhibition was -16.5%.
With `Cc1nc2c(OCc3ccc(Cl)cc3)cccn2c1N(C)Cc1cccs1`, the max response, negative = inhibition is -0.327%.
In the case of `COc1ccc(-n2cc(CNC3CCOCC3)c(-c3cccc(F)c3)n2)cc1`, the max response, negative = inhibition is -0.354%.
Consider `Cc1ccc(C(C)(C)C)c(OCCCCN2CCCC2)c1`, for which the max response, negative = inhibition is -80.6% (active).
As to `CC(C)Cc1ccc(-c2cc3nc(NCc4cccc(Cl)c4)ccn3n2)cc1`, the max response, negative = inhibition was 16.3%.
`Cc1ccccc1NC(=O)Cc1nc(COC(=O)C(C)(C)Oc2ccc(Cl)cc2)cs1`: the max response, negative = inhibition was 24.6%.
Turning to `CN(Cc1ccccc1)C(=O)[C@@H]1CCCN1C(=O)[C@@H]1CCCN1C(=O)c1c(F)cccc1F`, the max response, negative = inhibition was -11.2%.
For `CCCCCc1c(-c2cccc(Br)c2)ncn1CCc1ccccc1OC`, the max response, negative = inhibition is 19.8%.
For `O=C(N1CCOCC1)N1CCOCC1`, the max response, negative = inhibition was -50.3% (active).
As to `O=C(CN1CCN(Cc2ccccc2)CC1)NC(c1ccccc1)c1ccccc1`, the max response, negative = inhibition was -9.3%.
In the case of `COc1cccc(CC2(CO)CCCN(CC3=Cc4cc(OC)ccc4OC3)C2)c1` (centres undefined), the max response, negative = inhibition was -6.63%.
With `COC(=O)[C@]12CCCCC=C1N(Cc1ccco1)C(=O)[C@H](CC(=O)NCCCCc1ccccc1)C2`, the max response, negative = inhibition was -9.24%.
Consider `COc1cnc(-c2ccccn2)nc1Oc1ccc(C(C)(C)C)cc1`, for which the max response, negative = inhibition was -52.8% (active).
As for `CN(CC(=O)Nc1ccc(Cl)cc1)CC(=O)Nc1cccc2ccccc12`, the max response, negative = inhibition was -3.81%.
